Experimental data published in the supplement of paper PMC6555819.

Tests used:
Experiment in all cases: PBM binding z-score (relative to random genomic background probes); higher = stronger binding; sequences stand for … in GC…GCGATTGACAGCGTAGAATGAAGG
[1] = tested on: RARg:RXRa (NR concentration 270 nM, RXRa partner concentration 90 nM)
Summary of the method: (§1)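 Binding buffer was PBS pH 7.4 with 2% milk, 0.02% Triton X-100, 1 mM DTT, 0.2 mg/mL BSA and 0.4 mg/ml salmon testes DNA. In it, ligand-free nuclear receptor dimers were incubated 1 h on custom Agilent 4×180K protein-binding microarrays carrying double-stranded probes. Antibodies against each partner (one per run) detected binding, and z-scores were calculated against random background probes after regression normalization of scanned fluorescence.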

[2] = tested on: RARg homodimer (NR concentration 270 nM)
Summary of the method: as §1

[3] = tested on: RXRa DBDmut IVT, anti-RXR (DBD mutation: RXRa K156A/R161A, NR concentration 90 nM)
Summary of the method: as §1

[4] = tested on: RXRa homodimer (NR concentration 180 nM)
Summary of the method: as §1

[5] = tested on: THRa homodimer (NR concentration 90 nM)
Summary of the method: as §1

[6] = tested on: VDR homodimer (NR concentration 270 nM)
Summary of the method: as §1

[7] = tested on: THRa:RXRa (NR concentration 90 nM, RXRa partner concentration 90 nM)
Summary of the method: as §1

Sequence | PBM binding z-score [1] | PBM binding z-score [2] | PBM binding z-score [3] | PBM binding z-score [4] | PBM binding z-score [5] | PBM binding z-score [6] | PBM binding z-score [7]
CGTCAAAGTTCAACTAAGGTTACGTAAAGCACGC | 6.64 | 7.26 | 4.73 | 6.03 | 2.2 | 4.89 | 
ATATGTAGGTTACCTGGGGTCATTCAGACTAGGC | 4.46 | 3.44 | 1.99 | 5.78 | 3.39 | 5.34 | 
CCGAGTAGGTTACGAGGGGTCATTCAGTGCGAAT | 5.1 | 3.76 | 1.89 | 5.85 | 0.607 | 5.41 | 
CCTACGGGGCCACGAAAGGTCATTGATTCAGTGA | 5.49 | 5.3 | 0.662 | 5.74 | 0.878 | 2.64 | 4.64
GCATATAGGTAATACAAGGTCAAAGTCCGATTGT | 3.39 | 2.81 | 1.43 | 3.97 | 3.05 | 2.68 | 
CGAACGAGGTCATCCAGGACAGTGAATACATTGA | 6.67 | 6.52 | 4.86 | 7.28 | 3.83 | 6.44 | 
CGTCAAACTTCAACTAAGGTAACGTAAAGCACGC | 0.289 | 0.43 | 0.617 | 0.424 | 1.98 | 0.47 | 2.4
CGTCCAAGGTCATATGAGGTCAGTGAAGACAGAT | 6.88 | 7.55 | 4.62 | 7.07 | 4.58 | 6.28 | 
CCTACTGGGTCACGAAAGGTCATTGATTCAGTGA | 6.96 | 6.81 | 1.69 | 7.05 | 1.82 | 2.59 | 
ACTTACGGGTCTACGAGGTTATAGCACGCGTATA | 0.863 | 0.586 | 0.937 | 1.32 | 0.82 | 1.55 | 1.83
ACTCGGATGACAAAGGTCAGAGCTACGCCAGTGA | 4.9 | 4.66 | 0.624 | 4.83 | 0.0278 | 1.1 | 2.54
CGAACTAGGTCTAAGGACAGTGAAAGGCGACGTA | -0.0449 | 0.382 | 0.0916 | 0.0481 | 1.96 | -0.112 | 2.65
AATACAGGGTCATCGTACGCCAGAGTACGCACAG | 5.65 | 4.81 | 3.46 | 6.92 | 1.73 | 4.17 | 3.87
CGTCCAAGGTCATAGGAGGTCAATGAAGACAGAT | 6.94 | 7.28 | 3.99 | 7.15 | 3.89 | 4.97 | 
ATATGTAGTTTATCGGGTCATTCAGTTTGCGCAT | 2.41 | 1.85 | 2.32 | 2.61 | 3.09 | 4.13 | 3.42
CTCGAAAGGTCGTGCTCAGATGAGTATACCAAAC | 4.06 | 3.84 | 1.66 | 4.62 | -0.171 | 1.15 | 2.22
CGAACTAGGTCATCCAGGTCAGTGAATACATTGA | 4.85 | 5.61 | 2.52 | 3.47 | 2.83 | 3.77 | 4.21
TAGCCTAGGTCATTCAGGGGCCAGCATAGAAAGC | 6.31 | 4.44 | 1.98 | 2.92 | 0.61 | 1.44 | 3.55
CAAACCAGGTCACAGAGGTCAAAGTCCGTGCGTA | 7.52 | 7.53 | 4.06 | 8.5 | 3.92 | 8.47 | 
TTGCCTAGGTCATTGGGCCAGTATAGTACGCATC | 3.73 | 4.22 | 1.9 | 2.8 | 1.05 | 1.14 | 2.89
CGAACTAGGTCAAGGGACAGTGAAAGGCGACGTA | 3.82 | 4.43 | 0.75 | 2.43 | 0.755 | 0.0374 | 2.63
CGTCCAAGGACAATGCTAGGTCAGTGAAAGCATT | 1.34 | 1.85 | 0.603 | 0.146 | 1.91 | 0.161 | 2.91

Sequence | PBM binding z-score [1] | PBM binding z-score [2] | PBM binding z-score [3] | PBM binding z-score [4] | PBM binding z-score [5] | PBM binding z-score [6] | PBM binding z-score [7]
GGAACGAGGGCATTCGAGTTCATAGCATGGCGAT | 2.51 | 2.58 | 3.99 | 2.5 | -0.00454 | 8.72 | 
AATACAGGGTCATCTTAGGCCAGAGTACGCACAG | 5.61 | 5.2 | 3.85 | 6.42 | 2.11 | 3.76 | 
CGTCAAAGGTCAAAGGTCAGTGAAGAGATGACGG |  | 9.73 | 4.01 |  | 1.08 | 3.49 | 4.94
CAAACGAGGTCACGAAAGGTCAAAGTCGAATGAC |  | 9.89 | 4.62 |  | 4.41 | 6.31 | 5.28
CCGAGAAGGTTACGAGGGGGCATTCAGTGCGAAT |  | 3.13 | 1.65 | 3.45 | 0.555 | 3.67 | 4.4
GCTGCTAGTTCAACTGATGGTCAGCTAAAGCTCG | 1.93 | 1.07 | 1.97 |  | -0.498 | 0.327 | 0.297
CAAACTAGGTCAAAAGGTCAAAGTCCGCTTCCCG |  | 8.65 | 2.66 |  | 1.87 | 3.77 | 4.48
TAGCCTAGGTCATTCAGGGGCAAGTATAGAAAGC |  | 4.44 | 2.38 | 3.47 | 0.948 | 2.65 | 
CGTCCAAGGTCACAGAGGTCAGTGAATGCCGAGT |  | 8.03 | 3.92 | 7.67 | 3.95 | 6.67 | 
TAGCCTAGTTCATGCGGGCCAGTATAGTGTCGGC |  | 0.586 | 1.71 | 0.0808 | -0.684 | 1.56 | 
CCTACTGGGTCAAAGGTCATTGATTCCAATGCTC |  | 5.88 | 2.87 |  | 1.69 | 3.95 | 4.52
CCTTAGGGGTCAAGGTTATAGCACGGGTGGTACG |  | 7.42 | 3.5 |  | 1.39 | 4.22 | 4.36
ATCGAAAGGTCAAAGGTGAGTATACCCACCCGAA |  | 8.44 | 3.46 |  | 0.712 | 2.97 | 4.31
CGAACGAGGTCACCAGGACAGTGAAGAGGTTGGA | 7.15 | 7.24 | 4.32 |  | 3.86 | 3.87 | 4.66
GCTGCGAGGTCAACTGATGGTCAGCTAAAGCTCG |  | 7.44 | 4.3 | 7.17 | 2.9 | 3.42 | 4.33
AATACGGGGTCATCGTAGGCCAGAGTACGCACAG |  | 7.15 | 4.86 |  | 2.62 | 6.13 | 4.99
CCTCGGAGGTCAACAGGAGGTCAGAGCTGCCAGA |  | 7.73 | 3.36 | 7.54 | 1.81 | 3.37 | 4.73
CAAAATAGGTCACAGAGGTCAAAGTCCGTGCGTA |  | 8.18 | 3.08 | 8.46 | 2.2 | 6.13 | 4.74
TTACCAAGGTCAAAGGTCGTTGATGCACGCCTTG |  | 6.63 | 3.96 |  | 2.76 | 4.36 | 4.73
TGTCAAAGTTCAAAGGTTACGTAAGTATCCACAC |  | 6.76 | 4.3 |  | 0.193 | 4.2 | 4.44
TATACAGGGTCAAAGGCCAAAGTACGAATGTCGA | 6.22 | 5.3 | 3 |  | 0.785 | 3.3 | 3.76
CCAACTAGGTCAAAGGACAGTGAAAGGCGACGTA |  | 4.53 | 1.91 | 3.05 | 0.765 | 0.866 | 2.4

Sequence | PBM binding z-score [1] | PBM binding z-score [2] | PBM binding z-score [3] | PBM binding z-score [4] | PBM binding z-score [5] | PBM binding z-score [6] | PBM binding z-score [7]
GCTTAAGGGTCAAAGGTTATAGCATGAATAGAAT |  | 7.11 | 3.54 | 9.83 | -0.296 | 2.8 | 4.14
CCTTAGGGGTCACGAGGTTATAGCACGACGAGCG |  | 8.18 | 4.14 |  | 1.8 | 4.55 | 4.53
TCTAGTTGGTCAAAGGTCACGCACTCGAAATGCG |  | 7.23 | 1.92 | 8.9 | 2.52 | 3.12 | 4.31
CGTCAAAGGTCAGAGAGGTCAGTGAATGCCGAGT |  | 9.03 | 3.48 |  | 1.6 | 5.19 | 4.37
ATATGTAGGTCAAGGGTCATTCAGGTTGGTTCGC | 7.22 | 6.02 | 2.84 |  | 2.22 | 4.28 | 4.58
CAAAATAGGTCAAAGGTCAAAGTCGAGCCAACCA |  | 7.97 | 2.84 |  | 1.18 | 2.93 | 4.79
CCGACGGGGGCAAAGGTTACCATACTCAGTACGA | 6.4 | 4.09 | 3.13 |  | 1.02 | 2.92 | 3.88
CGTCCAAGGTCATAGGGGGTCAGTGAAGACAGAT |  | 7.83 | 4.45 | 7.31 | 4.24 | 4.75 | 5.24
CTATGTAGGTTAAGGGAGTCATTCAGTTTGAAAG |  | 0.44 | 0.0971 | 0.802 | -0.282 | 0.283 | 0.572
CAAACCAGGTCAAAGGTCAAAGTCGAGCCAACCA | 8.97 | 7.49 | 3.71 |  | 2.57 | 3.91 | 5.07
AATACGGGGTCACTAGGCCAGAGTAGGTACGAAT | 7.06 | 6.82 | 4.12 |  | 2.25 | 4.82 | 4.25
CAAACAAGGTCACGAAAGGTCAAAGTCGAATGAC |  | 9.5 | 4.12 |  | 3.65 | 5.74 | 5.17
TAGCCGAGGTCATTCAGGGGCCAGTATAGAAAGC |  | 6 | 4.38 | 6.55 | 2.38 | 5.34 | 4.56
ATCGAAAGGTCATGAGGTGAGTATACAGAAAGGC |  | 8.01 | 3.11 |  | 1.95 | 2.68 | 4.37
ATATGTAGGTTAAAGGTCATTCAGGTTGGTTCGC | 6.81 | 5.37 | 2.47 |  | 1.97 | 5.11 | 4.31
CGTCAAAGTTCAACTAAGGTCACGTAAAGCACGC |  | 8.89 | 4.75 | 7.65 | 5.58 | 6.52 | 
TGTCAAAGTTCAAAGGTGACGTAAGTATCCACAC | 6.99 | 6.27 | 4.5 |  | -0.183 | 4.97 | 3.76
ACTTACGGGTCAACGAGGTCATAGCACGCGTATA | 7.14 | 6.95 | 3.65 |  | 3.64 | 7.5 | 
CAAAATAGGTCACGAAAGGTCAAAGTCGAATGAC |  | 8.76 | 2.5 | 8.89 | 1.51 | 3.8 | 5.07
GATACGGGGTCAAGGCCAGAGTACGCGTATTGAT | 7.3 | 6.89 | 4.16 |  | 2.04 | 4.85 | 4.23
CGTCAAAGGTCAGCAGGTCAGTGAAAGCGACGTG |  | 8.73 | 2.54 |  | 0.878 | 1.62 | 3.92
